In PubChem BioAssay AID1117359 (Southern Research Institute, 2015):
The whole screen tested about 1,500 compounds, of which about 460 (31%) were called active. These entries were drawn from the full list. Results with a measured potency or affinity are listed apart. A number with no mark means an inactive call.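 The calls were made as follows: active = viability at or below 80% at any tested concentration, marking the compound as toxic; inactive = the rest.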

Experiment: viability loss in THP-1 monocytes – THP-1 cells, cytotoxicity control for Vif-APOBEC3G degradation inhibitor project, dose response (AID 1117359)
Conditions: THP-1 viability, CellTiter-Glo luminescence, 72 h; series mostly up to 40 µM; viability: at the top concentration

Row | SMILES | viability | outcome
1 | CCOC(=O)c1ccc(CC(=O)c2ccc(O)c(O)c2O)o1 | 97.4% | 
2 | Cc1ccc(C(=O)NNS(=O)(=O)c2ccc(F)cc2)cc1 | 94.9% | 
3 | O=C(NNC(=O)c1ccccc1F)c1cccc(-n2cccc2)c1 | 108% | 
4 | CN(C(=O)c1ccc(OC2CCN(S(=O)(=O)N(C)C)CC2)cc1)C1CCCCC1 | 83.9% | 
5 | CCOC(=O)Cn1c(=O)c2c(nc3n2CCN3Cc2ccccc2)n(C)c1=O | 99.8% | 
6 | O=C(Cc1ccc2c(c1)OCCO2)N1CCN(S(=O)(=O)c2cccs2)CC1 | 96% | 
7 | COc1ccc(N2CCC(CNS(=O)(=O)c3cccc(C(F)(F)F)c3)C2)cc1 (stereo not given) | 83.1% | 
8 | CN(C)/C=N/NC(=O)c1ccccc1Cl | 120% | 
9 | O=c1cc(OCc2ccccc2)cc[nH]1 | 89.6% | 
10 | COC(=O)c1ccc(COc2ccc(/C=N/Nc3cccc(C(=O)O)c3)cc2)cc1 | 96.3% | 
11 | C[C@H](NC(=O)OCc1ccccc1)C(=O)NNC(=O)[C@H](C)NC(=O)OCc1ccccc1 | 105% | 
12 | O=C(Nc1ccc(COc2ccccc2)cc1)Oc1ccccc1N1CCOCC1 | 104% | 
13 | CCN(CC(=O)Nc1c(F)cccc1F)C(=O)c1cccc(-n2cccc2)c1 | 107% | 
14 | CCCCC1=CC2=C(c3ccco3)C(=O)C(C)(OC(=O)c3ccc(OC)cc3)C(=O)C2=CN1CCCCO (stereo not given) | 104% | 
15 | CC(=O)Nc1ccc(C=C(C#N)c2ccc(C)cc2)cc1 | 95.3% | 
16 | CCOc1ccc(CCNC(=O)C2CC(C)=CCC2C(=O)O)cc1OCC (stereo not given) | 101% | 
17 | CCCCc1cc(=O)oc2cc(OCC(=O)N(CC)CC)c(Cl)cc12 | 86.8% | 
18 | C[C@H](NC(=O)NCc1cccs1)C(=O)O | 93.5% | 
19 | CSc1cccc(NC(=O)C(C)C)c1 | 92.3% | 
20 | CCOC(=O)c1cc2c(c(CCO)n1)[C@H](CCO)N(S(=O)(=O)C(C)(C)C)C2 | 91.3% | 
21 | Cc1oc(/N=C/c2cccc3ccccc23)c(C#N)c1C | 90.9% | 
22 | CCN1CCN(Cc2cc(=O)oc3ccc(C)cc23)CC1 | 104% | 
23 | COC(=O)C(Cc1c[nH]c2ccccc12)NC(=O)C(C)C (stereo not given) | 107% | 
24 | Cc1ccc(NC(=O)C(C)Sc2nc3nc(C)cc(C)n3n2)cc1 (stereo not given) | 102% | 

Row | SMILES | viability | outcome
25 | O=S(=O)(c1ccc2nc(-c3ccco3)c(-c3ccco3)nc2c1)N1CCOCC1 |  | inactive
26 | Cc1ccc(CNC(=O)CN(c2cccc([N+](=O)[O-])c2)S(C)(=O)=O)cc1 | 98.8% | 
27 | CC(NC(=O)C(NS(=O)(=O)c1cccs1)C(C)C)c1ccc(S(N)(=O)=O)cc1 (stereo not given) | 99% | 
28 | Cc1cc(=O)nc2c3ccccc3n(C(C)C(=O)NCCC(C)C)n12 (stereo not given) | 94% | 
29 | Cc1cc(C)cc(N(CCC#N)C(=O)CSc2nc3nc(C)cc(C)n3n2)c1 | 86.5% | 
30 | Cc1ccc(OCc2ccc(C(=O)NN)o2)cc1C | 89.7% | 
31 | Cc1c(NC(=O)COC(=O)c2ccccc2Cl)c(=O)n(-c2ccccc2)n1C | 103% | 
32 | NC(=O)c1ccc(NC(=O)CSc2nc3ccccc3c(=O)n2CCCN2CCOCC2)cc1 | 95.7% | 
33 | O=C(NC1CCCCC1)C(c1ccc(Cl)cc1)N(C(=O)c1ccccn1)c1cccnc1 (stereo not given) | 102% | 
34 | Cc1ccccc1Cn1cc(NC(=O)c2cc(C3CC3)on2)cn1 | 91.4% | 
35 | O=C(c1cccc(S(=O)(=O)N2CCCC2)c1)N1CCOCC1 | 101% | 
36 | COc1ccc(NC(=S)N(CCCN2CCCC2)Cc2ccco2)cc1 | 94.6% | 
37 | CCOC(=O)C1(Cc2ccc(OC)cc2)CCN(C(=O)c2cccc3nccnc23)CC1 | 99.2% | 
38 | CCOc1ccc(-n2c(C)nc(O)c2N=Nc2ccccc2)cc1 | 94.9% | 
39 | COc1cccc(NC(=O)Nc2nnc(N3C(C)CCCC3C)s2)c1 (stereo not given) | 93.2% | 
40 | O=C1N=C(N2CCN(c3ccccc3)CC2)S/C1=C\c1ccco1 | 86.3% | 
41 | CCCCn1c(N)c(N(CCOC)C(=O)c2cc(-c3ccco3)nc3ccccc23)c(=O)[nH]c1=O | 101% | 
42 | CCOc1ccc(/C=C2\SC(=S)N(CCC(=O)O)C2=O)cc1 | 100% | 
43 | C=CCOc1ccc(/C=C2\SC(=S)N(CCC(=O)O)C2=O)cc1 | 108% | 
44 | CN(CCC#N)C(=O)COC(=O)c1c2c(nc3ccccc13)/C(=C\c1ccco1)CC2 | 83% | 
45 | COc1ccccc1C(C#N)N1N=C(C)CC1(C)C (stereo not given) | 107% | 
46 | CCCN(CC(=O)Nc1ccccc1C)C(=O)COC(=O)c1cnc(C)cn1 | 105% | 
47 | O=C(COc1ccccc1C(=O)O)Nc1ccc(SC(F)F)cc1 | 102% | 
48 | COc1ccccc1NC(=O)COC(=O)c1cc2c(s1)CCC2 | 81% | 

Row | SMILES | viability | outcome
49 | CN(C)CCCN(CCCN(C)C)C(=S)Nc1ccc(S(=O)(=O)N2CCOCC2)cc1 | 96.8% | 
50 | CNc1ccc(Br)cc(C(=O)/C=C/c2ccc(OC)cc2)c1=O | 89% | 
51 | CCNc1ccc(Br)cc(C(=O)/C=C/c2ccc(Cl)cc2)c1=O | 83.2% | 
52 | COc1ccc(Br)c(C(=O)NC(C)(C)CO)c1 | 97.4% | 
53 | O=C(CCc1ccccc1)NNC(=S)NCCc1ccccc1 | 82% | 
54 | O=C1CCCCC1Oc1ccc2ccc(=O)oc2c1 (stereo not given) | 119% | 
55 | Cc1ccc(OCCC(=O)OCC(=O)c2ccc3c(c2)NC(=O)CO3)cc1 | 121% | 
56 | Oc1ccc(/C=N/N2CCOCC2)c(O)c1O | 90.6% | 
57 | Oc1ccc(/C=N/N2CCCCC2)c(O)c1O | 111% | 
58 | CN=c1scc(C)n1/N=C/c1ccc(O)c(O)c1O |  | inactive
59 | CCOC(=O)C1CCCN(C(=O)c2cc(-c3ccco3)nc3ccccc23)C1 (stereo not given) | 91.6% | 
60 | Cc1nn(Cc2ccccc2)c(C)c1/C=N/NC(=O)c1ccccc1O | 96.5% | 
61 | C=C(C)C(=O)Nc1cccc(C2=NOC3(C2)C[C@@H](C(N)=O)N(C(=O)/C=C/CC)C3)c1 (stereo not given in full) | 101% | 
62 | O=C1N=C(N2CCOCC2)SC1=Cc1ccco1 | 88.8% | 
63 | O=C(/C=C/c1ccco1)c1cccnc1 | 101% | 
64 | COc1cc(-n2cnnn2)ccc1S(=O)(=O)N1CCOCC1 | 106% | 
65 | O=[N+]([O-])c1ccc(Cl)c(S(=O)(=O)Nc2cccc(S(=O)(=O)NC3=NCCC3)c2)c1 | 116% | 
66 | CN1CCN(/C=C(\C#N)S(=O)(=O)c2ccc(Cl)cc2)CC1 | 95.5% | 
67 | CC(C)(C)NC(=O)/C(=C/c1ccco1)c1ccccc1 | 106% | 
68 | COc1ccc(CN2CCSCC2)cc1C | 90.2% | 
69 | COc1ccc(C(=O)CSc2nnc3n2CCCN3C(=O)Nc2ccccc2)cc1 | 91% | 
70 | CCC1=NN2C(=N)/C(=C\c3cccn3-c3cccc(Cl)c3)C(=O)N=C2S1 | 92.3% | 
